Experiment [1] can be described thus: inhibitors of TNFa-induced NFkB p65 translocation, primary screen, imaging, HUVEC, MLSMR starter and 10KST1 sets (AID 438;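 active = inhibition above 20% together with a positive visual image hit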;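 also: compound added about 3h40 before a 20 min TNFalpha stimulation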;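 as to inhibition: signal is the nuclear over cytoplasmic p65 intensity ratio per well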). The settings on record: HUVEC TNFa-induced p65 nuclear translocation; cell count: measured here: nuclei count (cytotoxicity indicator), at 2.08 µM; inhibition: at 2 µM, stronger effect = higher value, 0% TNFa-plus-vehicle, 100% no-TNFa wells.
The nature of experiment [2]: inhibitors of mutant huntingtin aggregation, primary screen, imaging, exon1htt(103Q)mCFP cells, high-content imaging (AID 483;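 active = visual image review flags a hit and inhibition of aggregation exceeds 20%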;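 also: compound exposure lasted 3 days before fixation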;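 as to nuclei count: percent of the per-plate median nuclei count of sample wells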). The settings on record: exon1htt(103Q)mCFP cell line, aggregate imaging, at 2 µM; inhibition of aggregation: stronger effect = higher value; nuclei count: measured here: cell count, toxicity.
Experiment [3] is described as follows: inhibitors of E-selectin induction by TNFa, primary screen, imaging, HUVEC, immunofluorescence, MLSMR starter and 10KST1 sets (AID 487;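 active = visually confirmed hit in the image check and inhibition above 20%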;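 as to inhibition: signal is fraction of cell area covered by stained E-selectin grains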;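 as to nuclei count: 100% = median nuclei count of all wells on the same plate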). The settings on record: HUVEC TNFalpha-induced E-selectin immunofluorescence imaging, at 2 µM; inhibition: stronger effect = higher value; nuclei count: measured here: cell number, toxicity.
Experiment [4] concerns the target Voltage-gated potassium channel subunit beta-2 (Rattus norvegicus) (UniProt P62483). The experiment in a line: KvBeta enzyme negative modulators, primary screen, biochemical, NADPH fluorescence (AID 622;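 active = fluorescence slope higher than the sample average by over 3 SD, cut at about -0.22 in these data, passing the limit was not always enough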;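 also: slope of raw intensity against log time taken from 70 to 1610 s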). Conditions: recombinant KvBeta, 4-cyanobenzaldehyde reduction, at 10 µM, stronger effect = higher value.
The target is the same in experiment [5]. The experiment in a line: KvBeta positive modulators, primary screen, biochemical, NADPH fluorescence (AID 623;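 active = NADPH fluorescence slope more negative than the mean of all samples by about 3 SD, 99.7% confidence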;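 also: fluorescence intensity change per second fitted from 20 to 320 s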). Conditions: Recombinant KvBeta, NADPH fluorescence decrease slope, 10 min; at 10 µM; stronger effect = lower value.
The target in experiment [6] is Alpha-2C adrenergic receptor (Homo sapiens) (UniProt P18825). The experiment in a line: modulators of alpha2C/GIRK thallium flux, primary screen, cell-based, HEK293 alpha2C/GIRK1/2 (AID 624;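 active = fluorescence slope after compound addition differing from the mean of all screened samples at 99.7% confidence, in either direction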;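 also: slope of fluorescence ratio to pre-addition baseline per second over 15 to 24 s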). The settings on record: thallium flux BTC fluorescence, at 10 µM, actives lie on both sides.
Alpha-2C adrenergic receptor (Homo sapiens), sequence (P18825 whole entry, looked up): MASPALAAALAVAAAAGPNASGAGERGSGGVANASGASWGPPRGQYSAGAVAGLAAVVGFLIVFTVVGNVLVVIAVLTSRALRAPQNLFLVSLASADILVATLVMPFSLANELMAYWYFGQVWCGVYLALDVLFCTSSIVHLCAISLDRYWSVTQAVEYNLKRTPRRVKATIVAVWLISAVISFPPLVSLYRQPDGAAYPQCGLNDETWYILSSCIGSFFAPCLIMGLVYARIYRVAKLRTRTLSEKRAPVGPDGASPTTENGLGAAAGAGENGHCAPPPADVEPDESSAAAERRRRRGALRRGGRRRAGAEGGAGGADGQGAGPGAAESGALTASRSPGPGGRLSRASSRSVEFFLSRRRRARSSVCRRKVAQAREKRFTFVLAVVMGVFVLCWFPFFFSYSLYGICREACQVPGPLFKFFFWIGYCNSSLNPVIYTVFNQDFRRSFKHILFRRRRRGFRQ
The nature of experiment [7]: inhibitors of Sendai virus-induced IRF3 signaling, primary screen, TLR/RLR signaling modifier project, cell-based, Sendai virus stimulus, luciferase, 10K MLSCN set (AID 602276;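 active = inhibition at or above 50% at 10 µM; inactive = inhibition below 50%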;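 also: firefly luciferase from ISG56 promoter only with Renilla not read in this screen; 0% = Sendai virus plus DMSO and 100% = medium plus DMSO without virus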). Conditions: HEK293 RL24 IRF3 luciferase reporter, at 10 µM, stronger effect = higher value. (A reporter such as luciferase makes a cellular process visible.)
Experiment [8] can be described thus: inhibitors of poly I:C-induced TLR3 signaling, primary screen, cell-based, poly I:C stimulus, luciferase, 10K MLSCN set (AID 602277). Conditions: HEK293-TLR3 RL24 IRF3 luciferase reporter, at 10 µM, stronger effect = higher value.

Activity calls are given as the source filed them.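 The calls were made as follows, unless noted: active = inhibition of the reporter signal at or above 50%; inactive = inhibition below 50%.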

Voltage-gated potassium channel subunit beta-2 (Rattus norvegicus), sequence (P62483 whole entry, looked up): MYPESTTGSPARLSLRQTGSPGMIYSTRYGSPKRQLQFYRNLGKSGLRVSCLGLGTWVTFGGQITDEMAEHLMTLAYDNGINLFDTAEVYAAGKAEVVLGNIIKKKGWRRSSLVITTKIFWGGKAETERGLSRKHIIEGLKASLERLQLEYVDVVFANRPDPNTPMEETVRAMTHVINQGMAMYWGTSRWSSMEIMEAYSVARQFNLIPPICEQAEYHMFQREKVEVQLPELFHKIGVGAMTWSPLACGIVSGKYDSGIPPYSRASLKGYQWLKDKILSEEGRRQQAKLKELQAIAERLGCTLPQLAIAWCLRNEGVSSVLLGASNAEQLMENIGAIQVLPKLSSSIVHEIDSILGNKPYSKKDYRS

By inhibition is commonly meant the change of the read-out against control, counted positive when it falls. Regarding `CC1CCC(C(=O)NC(C(=O)NCCN2CCC(C)CC2)C(C)C)CC1` (centres undefined), the cell count in experiment [1] came to 256. The inhibition is -3.9% (inactive) in experiment [1], -24.9% (inactive) in experiment [3], 19.4% (inactive) in experiment [7] and 25.4% (inactive) in experiment [8]. Besides, in experiment [2], the inhibition of aggregation is -5.5% (inactive). For the same compound, the nuclei count in experiment [2] amounted to 71.9%; in experiment [3] it was 101%. For the same compound, in experiment [4], the fluorescence slope was -0.495 (inactive). In addition, the NADPH fluorescence slope in experiment [5] was 8.5e-05 (inactive). Moreover, in experiment [6], the slope was 0.00683 (inactive).

Regarding `O=C(NC1CCCC1)C1CCCN(S(=O)(=O)c2cccc3cccnc23)C1` (centres undefined), in experiment [1], the cell count was found to be 617. Moreover, the inhibition is 6.6% (inactive) in experiment [1], -68.3% (inactive) in experiment [3], -0.271% (inactive) in experiment [7] and 28.5% (inactive) in experiment [8]. Further, in experiment [2], the inhibition of aggregation was 3.4% (inactive). The nuclei count turned out to be 107% in experiment [2] and 132% in experiment [3]. In experiment [4], the fluorescence slope was -0.594 (inactive). The NADPH fluorescence slope in experiment [5] was -3.8e-05 (inactive). Moreover, the slope in experiment [6] is 0.00653 (inactive).

With `Cc1ccc(S(=O)(=O)N2CCOCC(=O)NCCOCCNC(=O)COCC2)cc1`, the cell count in experiment [1] is 592. Further, the inhibition is 2.1% (inactive) in experiment [1], -89.9% (inactive) in experiment [3], 9.52% (inactive) in experiment [7] and 9.55% (inactive) in experiment [8]. Moreover, the inhibition of aggregation in experiment [2] is -15.3% (inactive). Further, the figures for the nuclei count in experiment [2] and in experiment [3] were 116% and 108%, respectively. The fluorescence slope in experiment [4] is -0.622 (inactive). Besides, the NADPH fluorescence slope in experiment [5] was -2.4e-05 (inactive). Also, the slope in experiment [6] is 0.00426 (inactive).

As for `CC(=O)NS(=O)(=O)c1ccc(NC(=O)c2ccccc2F)cc1`, the cell count in experiment [1] worked out at 515. Further, the inhibition in experiment [1] is -3.9% (inactive); in experiment [3] it was 31.9% (inactive); in experiment [7], 6.18% (inactive); in experiment [8] it was 8.62% (inactive). In addition, in experiment [2], the inhibition of aggregation was 23.5% (inactive). Besides, the nuclei count in experiment [2] was found to be 90.4%; in experiment [3], 90.8%. In addition, the fluorescence slope in experiment [4] was -0.383 (inactive). Moreover, the NADPH fluorescence slope in experiment [5] is -3.8e-05 (inactive). Also, the slope in experiment [6] was 0.00586 (inactive).

As for `C/C(=N\O)C(=O)NCc1ccccn1`, the cell count in experiment [1] came to 290. Moreover, the inhibition is 0.5% (inactive) in experiment [1], -55.3% (inactive) in experiment [3], -4.43% (inactive) in experiment [7] and -25.9% (inactive) in experiment [8]. Besides, the inhibition of aggregation in experiment [2] is 4.5% (inactive). Besides, the figures for the nuclei count in experiment [2] and in experiment [3] were 108% and 104%, respectively. Besides, the fluorescence slope in experiment [4] was -0.431 (inactive). In experiment [5], the NADPH fluorescence slope is 1.8e-05 (inactive). Also, the slope in experiment [6] was 0.00348 (inactive).

In the case of `Cc1cc(C)nc(NC(=O)c2cnc3sccn3c2=O)n1`, the cell count in experiment [1] is 650. For the same compound, the inhibition in experiment [1] was -14% (inactive); in experiment [3], -14.9% (inactive); in experiment [7], 17.6% (inactive); in experiment [8], 47.4% (inactive). Besides, the inhibition of aggregation in experiment [2] is 18.2% (inactive). Further, the values for the nuclei count in experiment [2] and in experiment [3] were 84.7% and 110%, respectively. Further, the fluorescence slope in experiment [4] is -0.528 (inactive). For the same compound, in experiment [5], the NADPH fluorescence slope is -3.1e-05 (inactive). In experiment [6], the slope was 0.00661 (inactive).

Turning to `O=C(c1cc2n(n1)C(C(F)(F)F)CC(c1ccc(Cl)cc1)N2)N1CCCC1` (centres undefined), the cell count in experiment [1] was 259. The inhibition is -5.8% (inactive) in experiment [1], -9.7% (inactive) in experiment [3], 14.3% (inactive) in experiment [7] and 16.5% (inactive) in experiment [8]. For the same compound, the inhibition of aggregation in experiment [2] is -22.3% (inactive). Moreover, the nuclei count in experiment [2] worked out at 112%; in experiment [3] it was 102%. Moreover, the fluorescence slope in experiment [4] was -0.322 (inactive). Also, in experiment [5], the NADPH fluorescence slope was 4.7e-06 (inactive). Besides, in experiment [6], the slope was 0.00413 (inactive).

Consider `CCOC(=O)Cc1csc(NC(=O)CN(C)S(=O)(=O)c2ccc3c(c2)CCC(=O)N3)n1`, for which the cell count in experiment [1] turned out to be 585. In addition, the inhibition in experiment [1] was 12.6% (inactive); in experiment [3], 40.4% (inactive); in experiment [7], 25.7% (inactive); in experiment [8], 21.7% (inactive). In experiment [2], the inhibition of aggregation was -126% (inactive). Further, the nuclei count in experiment [2] worked out at 29.2%; in experiment [3], 111%. The fluorescence slope in experiment [4] is -0.521 (inactive). Also, the NADPH fluorescence slope in experiment [5] is -3.1e-05 (inactive). In addition, the slope in experiment [6] was 0.00704 (inactive).

Regarding `Cc1cc(NC(=O)COC(=O)C2COc3ccccc3O2)no1` (centres undefined), the cell count in experiment [1] came out at 734. In addition, the inhibition is -5.3% (inactive) in experiment [1], -15.9% (inactive) in experiment [3], 7.14% (inactive) in experiment [7] and 12.6% (inactive) in experiment [8]. In experiment [2], the inhibition of aggregation is -24.5% (inactive). For the same compound, the values for the nuclei count in experiment [2] and in experiment [3] were 106% and 103%, respectively. Further, the fluorescence slope in experiment [4] is -0.407 (inactive). Moreover, the NADPH fluorescence slope in experiment [5] is -7.6e-05 (inactive). For the same compound, the slope in experiment [6] was 0.00343 (inactive).

Take `Cc1cc(C)nc(N2CCC(C(=O)NC3CCCCCC3)CC2)n1`: the cell count in experiment [1] worked out at 502. In addition, the inhibition is -11.2% (inactive) in experiment [1], 19.9% (inactive) in experiment [3], 16.4% (inactive) in experiment [7] and 16.2% (inactive) in experiment [8]. Also, the inhibition of aggregation in experiment [2] was 25.2% (inactive). Besides, the nuclei count in experiment [2] was 93.6%; in experiment [3], 90.5%. In addition, the fluorescence slope in experiment [4] is -0.508 (inactive). Further, in experiment [5], the NADPH fluorescence slope was 6.6e-06 (inactive). Besides, the slope in experiment [6] was 0.00535 (inactive).

For the compound `CN1CCN(CCCNC(=O)Cn2ncc3c4ccccc4n(C)c3c2=O)CC1`, in experiment [1], the cell count turned out to be 479. Also, the inhibition in experiment [1] was -2.6% (inactive); in experiment [3] it was -69.4% (inactive); in experiment [7] it was -10.3% (inactive); in experiment [8], 35.3% (inactive). Moreover, the inhibition of aggregation in experiment [2] is -7.2% (inactive). In addition, the nuclei count in experiment [2] was found to be 98%; in experiment [3], 100%. Also, the fluorescence slope in experiment [4] is -0.615 (inactive). For the same compound, in experiment [5], the NADPH fluorescence slope was -1.6e-07 (inactive). For the same compound, the slope in experiment [6] is 0.0065 (inactive).

For the compound `CCOc1ccccc1N(CC(=O)NC1CCCC1)C(=O)CCCC(=O)Nc1ccccn1`, the cell count in experiment [1] is 369. The inhibition is 5.3% (inactive) in experiment [1], -20% (inactive) in experiment [3], 5.25% (inactive) in experiment [7] and 19.7% (inactive) in experiment [8]. Besides, the inhibition of aggregation in experiment [2] is 24.9% (inactive). Besides, the nuclei count in experiment [2] worked out at 102%; in experiment [3] it was 122%. Also, the fluorescence slope in experiment [4] was -0.63 (inactive). Also, the NADPH fluorescence slope in experiment [5] is -2.4e-05 (inactive). Further, the slope in experiment [6] is 0.00589 (inactive).

With `COc1ccc(OC)c(S(=O)(=O)N2CCC(C(=O)NCC3CCCO3)CC2)c1` (centres undefined), the cell count in experiment [1] is 268. The inhibition in experiment [1] was 1.3% (inactive); in experiment [3] it was -34.4% (inactive); in experiment [7], 14.9% (inactive); in experiment [8], 20.2% (inactive). The inhibition of aggregation in experiment [2] was 10.7% (inactive). Also, the nuclei count stood at 100% in experiment [2] and 115% in experiment [3]. The fluorescence slope in experiment [4] was -0.352 (inactive). For the same compound, the NADPH fluorescence slope in experiment [5] is 2.2e-05 (inactive). In experiment [6], the slope is 0.00611 (inactive).

Consider `c1ccc2c(c1)Cc1cc(CN3CCOCC3)ccc1-2`, for which the cell count in experiment [1] is 343. The inhibition is -8% (inactive) in experiment [1], -77.5% (inactive) in experiment [3], -50.9% (inactive) in experiment [7] and -105% (inactive) in experiment [8]. In addition, the inhibition of aggregation in experiment [2] is -2.2% (inactive). Also, the nuclei count was determined as 110% in experiment [2] and 128% in experiment [3]. For the same compound, the fluorescence slope in experiment [4] was -0.415 (inactive). The NADPH fluorescence slope in experiment [5] is -8.5e-05 (inactive). Moreover, the slope in experiment [6] is 0.00531 (inactive).

The record behind these values is PubChem BioAssay.
